Screen size: about 310,000 compounds; about 14,000 (4.5%) showed an effect of 50% or more. Effects have a minus sign here. For the sample, strong results were picked, then their nearest neighbours and some compounds at random.

We go through 85 molecules from article PMC4336329 (PLoS ONE, 2015).
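Also: peak tail current of the secondary pulse compared with the same well before compound.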

The target in the test is human ether-à-go-go-related gene (hERG) potassium channel (human, UniProt Q12809). Description: primary screen, population patch clamp on CHO cells stably expressing hERG; higher = less effect of the substance.
Chain of human ether-à-go-go-related gene (hERG) potassium channel (Q12809 whole entry, looked up): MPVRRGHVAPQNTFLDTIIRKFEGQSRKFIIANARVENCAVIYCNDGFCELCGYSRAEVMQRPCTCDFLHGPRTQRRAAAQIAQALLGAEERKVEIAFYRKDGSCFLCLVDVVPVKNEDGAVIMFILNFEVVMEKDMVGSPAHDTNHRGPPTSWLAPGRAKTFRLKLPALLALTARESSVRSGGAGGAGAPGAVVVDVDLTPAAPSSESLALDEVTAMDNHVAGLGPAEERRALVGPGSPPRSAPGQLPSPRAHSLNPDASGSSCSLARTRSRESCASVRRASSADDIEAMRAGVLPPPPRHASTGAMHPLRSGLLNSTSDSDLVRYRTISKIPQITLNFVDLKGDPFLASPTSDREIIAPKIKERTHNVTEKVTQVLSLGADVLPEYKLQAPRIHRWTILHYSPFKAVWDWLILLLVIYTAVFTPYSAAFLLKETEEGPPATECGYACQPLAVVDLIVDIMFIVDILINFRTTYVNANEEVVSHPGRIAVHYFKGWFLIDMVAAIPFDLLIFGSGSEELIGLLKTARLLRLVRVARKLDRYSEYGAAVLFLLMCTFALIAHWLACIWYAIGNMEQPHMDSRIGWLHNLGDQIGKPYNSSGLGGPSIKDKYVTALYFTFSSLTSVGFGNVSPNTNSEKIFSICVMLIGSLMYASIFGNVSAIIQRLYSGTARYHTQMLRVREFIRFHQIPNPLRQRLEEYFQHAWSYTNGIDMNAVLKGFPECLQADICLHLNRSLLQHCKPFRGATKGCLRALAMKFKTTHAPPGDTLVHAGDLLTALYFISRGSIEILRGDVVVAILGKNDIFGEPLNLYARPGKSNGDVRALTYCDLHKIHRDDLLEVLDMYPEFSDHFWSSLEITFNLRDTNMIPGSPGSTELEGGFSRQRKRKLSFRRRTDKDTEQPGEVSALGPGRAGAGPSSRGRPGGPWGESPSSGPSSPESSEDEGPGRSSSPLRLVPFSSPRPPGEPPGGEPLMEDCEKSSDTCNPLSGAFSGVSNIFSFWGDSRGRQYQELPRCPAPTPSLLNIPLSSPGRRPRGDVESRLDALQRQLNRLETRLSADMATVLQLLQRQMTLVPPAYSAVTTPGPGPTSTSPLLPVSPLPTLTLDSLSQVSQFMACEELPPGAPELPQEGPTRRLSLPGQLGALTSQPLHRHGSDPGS
`CCCCc1nc(SCC(=O)N2CCCC2)c2c(=O)n(C)c(=O)n(C)c2n1`: the “hERG current change (%, negative = inhibition) at 10uM” value is on record as -23%.
Take `Cc1cc(Br)ccc1NC(=S)N1CCOCC1`: the “hERG current change (%, negative = inhibition) at 10uM” value is 12.5%.
Then `c1cncc(-c2nc(NCC3CCCO3)c3ccccc3n2)c1` (stereo not shown), with 7.02%; and `COc1ccc(-c2cc(C(=O)N3CCCCCC3)no2)cc1OC`, with 7.06%; and `COc1cc(-c2nc(CN3CCN(c4ncccn4)CC3)c(C)o2)ccc1F`, with -9.65%.
For `Cc1ccccc1NC(=O)c1csc2c1CCCC2` the value was -20.9%; for `O=C(CSCc1ccc([N+](=O)[O-])cc1)NC1CC1`, -29.7%; for `[Cl-].c1ccc(C[n+]2c(-c3ccccc3)csc2Nc2ccccc2)cc1`, 19.6%.
With `Br.CCCCCCn1c2c(c(=N)c3c1CCC3)CCC2`, the “hERG current change (%, negative = inhibition) at 10uM” value was -76.5%.
With `COC(=O)c1ccccc1NC(=O)N1CCN(S(=O)(=O)c2ccc(Cl)cc2)CC1`, the “hERG current change (%, negative = inhibition) at 10uM” value was found to be 7.58%.
As to `CCN1CCC(Nc2ccnc3cc(Cl)ccc23)CC1`, the “hERG current change (%, negative = inhibition) at 10uM” value was -40.5%.
`C/C(=N\N1CCN(Cc2ccc(Cl)cc2)CC1)c1ccc(F)cc1`: the “hERG current change (%, negative = inhibition) at 10uM” value is reported as -51.6%.
For `Cc1ccc(S(=O)(=O)NNC(=O)C2CCN(Cc3ccccc3)CC2)cc1` the value was -15.4%.
Turning to `Cc1cc(C(=O)NC2CCCc3c2cnn3-c2ccc(C(C)(C)C)cc2)n[nH]1` (stereo not shown), the “hERG current change (%, negative = inhibition) at 10uM” value is given as -5.84%.
Then `Cc1cccc(NC(=S)NCCN(C2CCCCC2)C2CCCC2)c1`, with -70.3%.
For the molecule `CCN1CCCC1CNC(=O)c1cc2c(C)nc3ccccc3c2o1` (stereo not shown), the “hERG current change (%, negative = inhibition) at 10uM” value is -12%.
Regarding `CCN(CC)c1ncnc2sc(C(=O)N3CCN(c4ccccc4)CC3)c(C)c12`, the “hERG current change (%, negative = inhibition) at 10uM” value is given as -50.2%.
For `O=C(CSc1nnc(NC(=O)c2ccc(F)cc2F)s1)NC1CCCC1` the value was 17.7%.
Regarding `COc1ccc(-c2[nH]ncc2CN2CCCOc3c(cccc3OC)C2)c(OC)c1`, the “hERG current change (%, negative = inhibition) at 10uM” value was -48%.
For the molecule `OCCC1CN(Cc2c(O)ccc3ccccc23)CCN1CCc1ccccc1` (stereo not shown), the “hERG current change (%, negative = inhibition) at 10uM” value was determined as -27.1%.
As to `CC(C)(C)OC(=O)N[C@H](Cc1ccccc1)C(=O)N1CCC(C(=O)O)CC1`, the “hERG current change (%, negative = inhibition) at 10uM” value is on record as 9.08%.
For `O=c1c2ccccc2ncn1Cc1ccco1`, the “hERG current change (%, negative = inhibition) at 10uM” value came to -19.8%.
For `CN(C)c1ccc(NC(=O)c2cccc([N+](=O)[O-])c2)c2ccccc12` the value was -4.86%; for `Cc1cc(C(=O)NNC(=O)c2ccccc2[N+](=O)[O-])c(C)o1`, 11.2%; for `CCOC(=O)C1(Cc2ccccc2)CCN(Cc2cccn2-c2nccs2)CC1`, -82%.
`Br.COc1cc2c(cc1OC)-c1c(OC)c(OC)cc3c1[C@H](C2)[NH+](C)CC3`: the “hERG current change (%, negative = inhibition) at 10uM” value turned out to be -16.7%.
For `O=C(NC1CCS(=O)(=O)C1)N1CCCCC1` (stereo not shown) the value was 13.2%.
Take `CCOCCCN1CN(Cc2ccccc2)CNC1=S`: the “hERG current change (%, negative = inhibition) at 10uM” value was 14.3%.
In the case of `CC1CCCCN1CC(=O)Nc1ccc(Oc2ccccc2)cc1.Cl` (stereo not shown), the “hERG current change (%, negative = inhibition) at 10uM” value was -50.7%.
Then `COc1cc(/C=C2/C(=N)N3OC(C)=CC3=NC2=O)ccc1OC(=O)c1ccco1`, with 29.8%; and `COc1ccc([C@@H]2[C@@H]3C(=O)N(C(C)(C)C)C(=O)[C@@H]3[C@]3(Cc4ccc(Cl)cc4)C(=O)N(c4ccc(Br)cc4)C(=O)N23)cc1`, with 2.7%.
Turning to `NC(=O)C(c1ccccn1)c1ncc(C(F)(F)F)cc1Cl` (stereo not shown), the “hERG current change (%, negative = inhibition) at 10uM” value is 11.7%.
Then `OC1CCN(Cc2cccc(Oc3ccccc3)c2)CC1`, with 6.4%; and `CCCCCc1cc(=O)oc2c(C(CCN3CCCC(C)C3)c3cc(OC)c(OC)c(OC)c3)c(OC)cc(OC)c12` (stereo not shown), with -64.4%; and `CCCOC(=O)c1ccc(Oc2c(-c3ccc(O)cc3O)n[nH]c2C)cc1`, with -2.68%.
With `C=CCN(c1ccccc1)S(=O)(=O)c1cccc(C(=O)NC2CCC(O)CC2)c1` (stereo not shown), the “hERG current change (%, negative = inhibition) at 10uM” value was found to be -7.48%.
Take `CN(C)S(=O)(=O)c1ccc(N2CCCC2)c(C(=O)NCc2ccccc2)c1`: the “hERG current change (%, negative = inhibition) at 10uM” value is -10%.
In the case of `COc1ccc(-c2nc(CSCC(=O)NCc3ccc4c(c3)OCO4)c(C)o2)cc1`, the “hERG current change (%, negative = inhibition) at 10uM” value is recorded as -6.05%.
With `Cc1cc(NS(=O)(=O)c2cccs2)no1`, the “hERG current change (%, negative = inhibition) at 10uM” value is recorded as -3.03%.
For `CCc1cccc(CC)c1NC(=O)/C(C#N)=C/c1ccccc1C(F)(F)F` the value was 21.4%; for `CCN(CC)CC(=O)c1c(N)n(Cc2ccccc2)c(=O)n(C)c1=O`, -2.27%.
Then `CCOC(=O)C1CCCN(C(=O)c2ccc(CNc3c(N4CCC(C)CC4)c(=O)c3=O)cc2)C1` (stereo not shown), with 5.83%.
In the case of `Cc1nn(Cc2ccc(Cl)cc2)c(Cl)c1/C=N/NC(=O)c1cccnc1`, the “hERG current change (%, negative = inhibition) at 10uM” value worked out at -45.2%.
Regarding `Cc1cccc(-c2nc(CN3CCCC(C(=O)NC4CCCCCC4)C3)c(C)o2)c1` (stereo not shown), the “hERG current change (%, negative = inhibition) at 10uM” value is recorded as -69.8%.
Take `COc1ccc(OC)c(CCNC(=O)Cn2nc(C)c3c(C)n(-c4ccc(C)cc4)nc3c2=O)c1`: the “hERG current change (%, negative = inhibition) at 10uM” value is on record as -59%.
Take `CC1(C)CC(=O)c2c(O)cc(OCC(=O)Nc3ccc(CCO)cc3)cc2O1`: the “hERG current change (%, negative = inhibition) at 10uM” value is recorded as -21.4%.
For `Cc1ccc(NC(=O)C2(c3ccccc3)CCOCC2)cc1`, the “hERG current change (%, negative = inhibition) at 10uM” value worked out at 9.1%.
With `COc1ccc(NCc2nnc(SCC(=O)Nc3ccc(OC)cc3)n2C)cc1`, the “hERG current change (%, negative = inhibition) at 10uM” value is on record as -62.3%.
For `CCCNC(=O)NC(C(=O)OC)C12CC3CC(CC(C3)C1)C2` (stereo not shown) the value was -10.8%; for `Cc1ccc(CN2CCN(Cc3cccc(-n4cccn4)c3)CC2CCO)cc1` (stereo not shown), -74.5%.
For `O=C1CC2(CCN(C(=O)c3c(F)cccc3F)CC2)Oc2ccccc21`, the “hERG current change (%, negative = inhibition) at 10uM” value was -34.2%.
In the case of `CC1CCN(CCC(=O)Nc2ccc(Br)cc2)CC1.Cl`, the “hERG current change (%, negative = inhibition) at 10uM” value is -54.6%.
Take `CC1CCCN(CCCNC(=O)CN2C(=O)COc3ccccc32)C1` (stereo not shown): the “hERG current change (%, negative = inhibition) at 10uM” value is given as -4.59%.
Take `COc1ccccc1N(CC(=O)NCCSCc1ccccc1)S(C)(=O)=O`: the “hERG current change (%, negative = inhibition) at 10uM” value is 4.03%.
As to `COC(=O)CC1SC(=O)NC1=Nc1ccc(OC)cc1` (stereo not shown), the “hERG current change (%, negative = inhibition) at 10uM” value is 1.66%.
`Cn1c(=O)c2c(SCc3ccccn3)nc(C3CC3)nc2n(C)c1=O`: the “hERG current change (%, negative = inhibition) at 10uM” value is 6.51%.
As for `O=C(O)c1ccc(Nc2nc(-c3cccnc3)cs2)cc1O`, the “hERG current change (%, negative = inhibition) at 10uM” value stood at 9.69%.
Consider `O=C(c1ccccc1C(=O)N1CCN(c2ccccc2)CC1)N1CCN(c2ccccc2)CC1`, for which the “hERG current change (%, negative = inhibition) at 10uM” value is given as -29.7%.
Take `O=C(CCNC(=O)c1ccc(Cl)cc1)NCC(c1ccco1)N1CCCCC1` (stereo not shown): the “hERG current change (%, negative = inhibition) at 10uM” value came to -31%.
For the molecule `Cc1cccc(C)c1NC(=S)N(CCCN1CCN(C)CC1)Cc1cccs1`, the “hERG current change (%, negative = inhibition) at 10uM” value was -47.8%.
Regarding `CCOc1ccc(CN2CCN(C(=O)c3ccco3)CC2)cc1.O=C(O)C(=O)O`, the “hERG current change (%, negative = inhibition) at 10uM” value is reported as -26.8%.
As for `CC(=O)Nc1ccc(OCc2cnc(Cl)s2)cc1`, the “hERG current change (%, negative = inhibition) at 10uM” value stood at 11.3%.
With `COCCNC(=S)N/N=C(\C)CCc1ccc2c(c1)OCO2`, the “hERG current change (%, negative = inhibition) at 10uM” value was -11.6%.
Turning to `COc1ccc(S(=O)(=O)NC(C)(C)C)cc1-c1nnc2c3ccccc3c(C)nn12`, the “hERG current change (%, negative = inhibition) at 10uM” value is given as -5.05%.
As to `COc1ccc(-n2cc(CNCc3cccnc3)c(-c3cccc(F)c3)n2)cc1`, the “hERG current change (%, negative = inhibition) at 10uM” value is -47.7%.
With `COc1cc2c(c(OC)c1OC)C(=O)CC2`, the “hERG current change (%, negative = inhibition) at 10uM” value worked out at 15.6%.
As to `Cc1ncoc1C(=O)NC1CC(C)(C)Cc2c1cnn2-c1ccccc1` (stereo not shown), the “hERG current change (%, negative = inhibition) at 10uM” value was determined as -20.5%.
For `COc1ccc(/C=C(\NC(=O)c2ccco2)C(=O)NCc2ccco2)cc1` the value was 8.89%.
Then `COc1ccc(Cl)cc1NS(=O)(=O)c1cccc(C(=O)NCC(c2ccco2)N(C)C)c1` (stereo not shown), with -2.01%; and `O=C(c1ccccc1F)N1CCN(c2ccc([N+](=O)[O-])c(NCC3CCCO3)c2)CC1` (stereo not shown), with -80.8%; and `CC(C)(C)C(=O)Nc1sc2c(c1C#N)CCN(Cc1ccccc1)C2.Cl`, with 1.78%.
With `O=C(O)COn1c(-c2ccccc2)nc2ccc([N+](=O)[O-])cc21`, the “hERG current change (%, negative = inhibition) at 10uM” value is given as 11.3%.
With `COc1ccc(NS(=O)(=O)c2cccc(C(=O)NCC(c3ccccc3OC)N3CCCC3)c2)cc1` (stereo not shown), the “hERG current change (%, negative = inhibition) at 10uM” value was -55.4%.
Then `O=C(NCCN1CCN(S(=O)(=O)c2ccc([N+](=O)[O-])cc2)CC1)C(=O)Nc1ccccc1`, with 13.5%.
Take `COc1ccc(C2c3ccc(O)cc3Oc3ncn(Cc4ccco4)c(=N)c32)cc1OC` (stereo not shown): the “hERG current change (%, negative = inhibition) at 10uM” value is listed as -74.4%.
With `O=C(CSc1ccc(Cl)cc1)N1CCN(c2ccc(Cl)cc2[N+](=O)[O-])CC1`, the “hERG current change (%, negative = inhibition) at 10uM” value was -61.5%.
As for `N#Cc1ccc(CSc2nnc(-c3ccncc3)n2CCc2ccccc2)cc1`, the “hERG current change (%, negative = inhibition) at 10uM” value was -74.1%.
For `CC(C)c1ccc(/C=C2\SC(=S)N(CCC(=O)NCCCn3ccnc3)C2=O)cc1`, the “hERG current change (%, negative = inhibition) at 10uM” value was found to be -17.3%.
For the molecule `COc1ccc(C(=O)N/N=C(\C)Cn2nc([N+](=O)[O-])cc2C)cc1`, the “hERG current change (%, negative = inhibition) at 10uM” value is on record as -15.8%.
Turning to `COc1ccccc1C(CC(N)=O)c1ccco1` (stereo not shown), the “hERG current change (%, negative = inhibition) at 10uM” value was 10.1%.
Turning to `CCC(C(=O)OCc1csc(CC(=O)Nc2ccccc2C)n1)c1ccccc1` (stereo not shown), the “hERG current change (%, negative = inhibition) at 10uM” value is given as -6.51%.
For `CCN(c1ccc(OC)cc1)S(=O)(=O)c1nnc(NC(=O)C2CCCCC2)s1` the value was 12.2%; for `CC(C)Nc1nc(NNc2nc(Cl)nc(NC(C)(C)C)n2)nc(NC(C)C)n1`, 10.1%; for `COc1ccc(-c2csc(N(CCCN(C)C)C(=O)c3ccccc3C)n2)cc1.Cl`, -75.1%.
Take `O=C(COC(=O)c1ccc(NS(=O)(=O)c2cccs2)cc1O)NC1CCCCC1`: the “hERG current change (%, negative = inhibition) at 10uM” value is 8.92%.
